In all, about 81,000 sequences were measured (“one-hybrid fitness for binding parS DNA”: median about -0.17, highest 2% from about 0.51 on). Only a selection was taken, and the highest values are over-represented in it overall.

B1: Caulobacter ParB omega fusion; a variant is named by its letters at X, in order, B8GW30 (parent)
chain: MESVVVGEPGMSEGRRGLGRGLSALLGEVDAAPAQAPGEQLGGSREAPIEILQRNPDQPRRTFREEDLEDLSNSIREKGVLQPILVRPSPDTAGEYQIVAGERAWRAAQRAGLKTVPIMVRELDDLAVLEIGIIENVQRADLNVLEEALSYKVLMEKFERTQENIAQTIGKSXSHVANXMRLLXLPDEVQSYLVSGELTAXHARAIAAAADPVALAKQIIEGGLSVRETEALARKAPNLSAGKSKGGRPPRVKDTDTQALESDLSSVLGLDVSIDHRGSTGTLTITYATLEQLDDLCNRLTRGI

Variants of B1 are the subject of this assay. Kind of assay: one-hybrid fitness for binding parS DNA (scaled: cognate 1, non-cognate 0); higher = stronger binding. To be noted: with parS DNA site. The method in brief: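 Pre- and post-selection plasmids were Illumina-sequenced, three replicate libraries were pooled, and any variant with under 10 reads was removed. The libraries were Caulobacter ParB with four specificity codons randomised, selected in E. coli USO through a HIS3 reporter whose site is 19 bp from the promoter. Cells grew 48 hours at 37°C on M9 without histidine, with 0.1 mM IPTG and 5 mM 3-AT. Fitness is the log change in variant-to-wild-type read ratio, rescaled against cognate and non-cognate.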
In the case of RHHQ, the “one-hybrid fitness for binding parS DNA” value is not above 0.2. RHLF: the “one-hybrid fitness for binding parS DNA” value turned out to be 0.23.

Consider RHHG, for which the “one-hybrid fitness for binding parS DNA” value came to 0.967.

As for RHLG, the “one-hybrid fitness for binding parS DNA” value turned out to be 0.967. Turning to RHCM, the “one-hybrid fitness for binding parS DNA” value was not above 0.2. For RHDN, the “one-hybrid fitness for binding parS DNA” value amounted to 0.33. Consider RHCK, for which the “one-hybrid fitness for binding parS DNA” value is not above 0.2. For RHLQ, the “one-hybrid fitness for binding parS DNA” value was not above 0.2. Consider KRLV, for which the “one-hybrid fitness for binding parS DNA” value is not above 0.2. As to YFQT, the “one-hybrid fitness for binding parS DNA” value was not above 0.2. Turning to TWNC, the “one-hybrid fitness for binding parS DNA” value is not above 0.2. For the variant KIDC, the “one-hybrid fitness for binding parS DNA” value is not above 0.2. Turning to YREL, the “one-hybrid fitness for binding parS DNA” value was not above 0.2. To QRPG belongs not above 0.2; to ANRV, not above 0.2; to RHGH, not above 0.2. With RHSG, the “one-hybrid fitness for binding parS DNA” value was 0.958.

For RHGP, the “one-hybrid fitness for binding parS DNA” value was not above 0.2.

For the variant RHRG, the “one-hybrid fitness for binding parS DNA” value was found to be 0.903.

In the case of RHGG, the “one-hybrid fitness for binding parS DNA” value was 0.939. With RHSQ, the “one-hybrid fitness for binding parS DNA” value is not above 0.2.

Consider RHSR, for which the “one-hybrid fitness for binding parS DNA” value was not above 0.2. As for RHRP, the “one-hybrid fitness for binding parS DNA” value was not above 0.2. To RHRH belongs 0.232. As for KVHG, the “one-hybrid fitness for binding parS DNA” value was not above 0.2.

For the variant IAKA, the “one-hybrid fitness for binding parS DNA” value was not above 0.2. For MESK the value was not above 0.2. As for TRMT, the “one-hybrid fitness for binding parS DNA” value is not above 0.2. For the variant GQVV, the “one-hybrid fitness for binding parS DNA” value was not above 0.2. In the case of AIVR, the “one-hybrid fitness for binding parS DNA” value was not above 0.2.

For KQMS, the “one-hybrid fitness for binding parS DNA” value was not above 0.2. Consider GWHV, for which the “one-hybrid fitness for binding parS DNA” value was not above 0.2. Take VEGN: the “one-hybrid fitness for binding parS DNA” value was not above 0.2. Turning to TSSY, the “one-hybrid fitness for binding parS DNA” value is not above 0.2. For the variant DLYA, the “one-hybrid fitness for binding parS DNA” value is not above 0.2. Take RLCA: the “one-hybrid fitness for binding parS DNA” value came to 0.609. With RLDA, the “one-hybrid fitness for binding parS DNA” value came to 0.588.

In the case of NLNA, the “one-hybrid fitness for binding parS DNA” value was not above 0.2.

On to NLCA, for which the “one-hybrid fitness for binding parS DNA” value was not above 0.2. On to DLCA, for which the “one-hybrid fitness for binding parS DNA” value is not above 0.2.

In the case of RDNA, the “one-hybrid fitness for binding parS DNA” value is not above 0.2. For ALYA the value was not above 0.2. On to RLYA, for which the “one-hybrid fitness for binding parS DNA” value worked out at 0.607. Turning to DLDA, the “one-hybrid fitness for binding parS DNA” value is not above 0.2. Regarding RLNA, the “one-hybrid fitness for binding parS DNA” value worked out at 0.62. On to ASVG, for which the “one-hybrid fitness for binding parS DNA” value is not above 0.2. Consider YGDG, for which the “one-hybrid fitness for binding parS DNA” value is not above 0.2. For VARP the value was not above 0.2; for TRNE, not above 0.2; for SERK, not above 0.2.

Turning to TYPS, the “one-hybrid fitness for binding parS DNA” value was not above 0.2. For the variant QKME, the “one-hybrid fitness for binding parS DNA” value was not above 0.2. For the variant QGRS, the “one-hybrid fitness for binding parS DNA” value is not above 0.2. With LGAW, the “one-hybrid fitness for binding parS DNA” value was not above 0.2. As to LDKA, the “one-hybrid fitness for binding parS DNA” value was not above 0.2.

Regarding WVHI, the “one-hybrid fitness for binding parS DNA” value was not above 0.2. Consider RLRA, for which the “one-hybrid fitness for binding parS DNA” value was 0.727. NLRA: the “one-hybrid fitness for binding parS DNA” value is not above 0.2. Turning to DLRA, the “one-hybrid fitness for binding parS DNA” value is not above 0.2. To SEQC belongs not above 0.2; to TFQR, not above 0.2. To RIIA belongs 0.499; to RIPA, 0.29. For NISA, the “one-hybrid fitness for binding parS DNA” value is not above 0.2.

On to RISA, for which the “one-hybrid fitness for binding parS DNA” value was determined as 0.608.

As to RICA, the “one-hybrid fitness for binding parS DNA” value was 0.525.

As for RILA, the “one-hybrid fitness for binding parS DNA” value is 0.576. In the case of RIYA, the “one-hybrid fitness for binding parS DNA” value was 0.613. On to NICA, for which the “one-hybrid fitness for binding parS DNA” value was not above 0.2.

Take HSNV: the “one-hybrid fitness for binding parS DNA” value is not above 0.2.

Turning to QGKW, the “one-hybrid fitness for binding parS DNA” value was not above 0.2. Take YPTH: the “one-hybrid fitness for binding parS DNA” value is not above 0.2.

For the variant PDPT, the “one-hybrid fitness for binding parS DNA” value was not above 0.2. As to YNHR, the “one-hybrid fitness for binding parS DNA” value is not above 0.2. To PMSC belongs not above 0.2.

Take NLLT: the “one-hybrid fitness for binding parS DNA” value is not above 0.2. To NQHT belongs not above 0.2.

For the variant WWRT, the “one-hybrid fitness for binding parS DNA” value was not above 0.2. Turning to PCFG, the “one-hybrid fitness for binding parS DNA” value is not above 0.2. With YQHR, the “one-hybrid fitness for binding parS DNA” value was not above 0.2. In the case of NIRA, the “one-hybrid fitness for binding parS DNA” value was not above 0.2.

In the case of RIEA, the “one-hybrid fitness for binding parS DNA” value is 0.451. As to RIRA, the “one-hybrid fitness for binding parS DNA” value was 0.672. On to RIQA, for which the “one-hybrid fitness for binding parS DNA” value was 0.576.

As for RIHA, the “one-hybrid fitness for binding parS DNA” value was 0.574.

Take RIGA: the “one-hybrid fitness for binding parS DNA” value came to 0.661. As to TSST, the “one-hybrid fitness for binding parS DNA” value was not above 0.2.

On to VTVI, for which the “one-hybrid fitness for binding parS DNA” value was not above 0.2.

Take IMSG: the “one-hybrid fitness for binding parS DNA” value is not above 0.2. Consider ENNW, for which the “one-hybrid fitness for binding parS DNA” value is not above 0.2.

As for TFVM, the “one-hybrid fitness for binding parS DNA” value is not above 0.2. To KSAC belongs not above 0.2; to DWTC, not above 0.2; to TPML, not above 0.2. CISV: the “one-hybrid fitness for binding parS DNA” value was not above 0.2.

RIWA: the “one-hybrid fitness for binding parS DNA” value came out at 0.539.

Turning to THES, the “one-hybrid fitness for binding parS DNA” value was not above 0.2. For MCDC, the “one-hybrid fitness for binding parS DNA” value is not above 0.2. As to NYQC, the “one-hybrid fitness for binding parS DNA” value is not above 0.2. NSQY: the “one-hybrid fitness for binding parS DNA” value was not above 0.2. Take HMPR: the “one-hybrid fitness for binding parS DNA” value was not above 0.2. For PPDT the value was not above 0.2; for ARRF, not above 0.2; for RQHF, 0.231. In the case of RQHK, the “one-hybrid fitness for binding parS DNA” value was not above 0.2. Regarding RQWK, the “one-hybrid fitness for binding parS DNA” value was not above 0.2. For the variant RQWM, the “one-hybrid fitness for binding parS DNA” value came out at 0.233.

Turning to RQDH, the “one-hybrid fitness for binding parS DNA” value was not above 0.2. For RQWG the value was 0.877; for RQRG, 0.97; for RQHG, 1.01. Take RQDG: the “one-hybrid fitness for binding parS DNA” value amounted to 0.93. As for RQDD, the “one-hybrid fitness for binding parS DNA” value was not above 0.2. As to RQRP, the “one-hybrid fitness for binding parS DNA” value was not above 0.2. For RQRH the value was 0.249; for WATG, not above 0.2. For TFEV, the “one-hybrid fitness for binding parS DNA” value was not above 0.2. KKQL: the “one-hybrid fitness for binding parS DNA” value is not above 0.2. For VEMW, the “one-hybrid fitness for binding parS DNA” value amounted to 0.21. SPRE: the “one-hybrid fitness for binding parS DNA” value was not above 0.2. Turning to VHIS, the “one-hybrid fitness for binding parS DNA” value was not above 0.2.

In the case of HAND, the “one-hybrid fitness for binding parS DNA” value is not above 0.2. Turning to MQAL, the “one-hybrid fitness for binding parS DNA” value was not above 0.2. Consider RQNM, for which the “one-hybrid fitness for binding parS DNA” value was 0.325. Regarding RQYD, the “one-hybrid fitness for binding parS DNA” value was not above 0.2. For RQLG the value was 0.982; for RQQH, not above 0.2. For RQLH, the “one-hybrid fitness for binding parS DNA” value was not above 0.2. Regarding RQYH, the “one-hybrid fitness for binding parS DNA” value was not above 0.2. As for RQQG, the “one-hybrid fitness for binding parS DNA” value was 0.99.

Regarding RQNF, the “one-hybrid fitness for binding parS DNA” value came out at 0.216. RQLD: the “one-hybrid fitness for binding parS DNA” value was not above 0.2.

As for RQNG, the “one-hybrid fitness for binding parS DNA” value was determined as 1.01.

As for RQYG, the “one-hybrid fitness for binding parS DNA” value turned out to be 0.994. As to RQQN, the “one-hybrid fitness for binding parS DNA” value stood at 0.469.

As for YEKG, the “one-hybrid fitness for binding parS DNA” value was not above 0.2. MTTE: the “one-hybrid fitness for binding parS DNA” value was not above 0.2. PMRC: the “one-hybrid fitness for binding parS DNA” value was not above 0.2.

Take TKTN: the “one-hybrid fitness for binding parS DNA” value is not above 0.2.

Turning to ESQE, the “one-hybrid fitness for binding parS DNA” value is not above 0.2. Regarding PCYG, the “one-hybrid fitness for binding parS DNA” value was not above 0.2.

With FVTS, the “one-hybrid fitness for binding parS DNA” value is not above 0.2. To VWVK belongs not above 0.2. For TAGS the value was not above 0.2; for QLHQ, not above 0.2; for GGAM, not above 0.2. Regarding MKCT, the “one-hybrid fitness for binding parS DNA” value is not above 0.2. On to RQGG, for which the “one-hybrid fitness for binding parS DNA” value was 0.945. In the case of RQSH, the “one-hybrid fitness for binding parS DNA” value is not above 0.2. With RQCY, the “one-hybrid fitness for binding parS DNA” value is 0.412.

For RQSD, the “one-hybrid fitness for binding parS DNA” value was not above 0.2.

Regarding RQCG, the “one-hybrid fitness for binding parS DNA” value turned out to be 0.97. As to RQGF, the “one-hybrid fitness for binding parS DNA” value came out at 0.234. Regarding RQCR, the “one-hybrid fitness for binding parS DNA” value is not above 0.2. For the variant RQGQ, the “one-hybrid fitness for binding parS DNA” value is not above 0.2. With RQSG, the “one-hybrid fitness for binding parS DNA” value worked out at 0.984. Take NETE: the “one-hybrid fitness for binding parS DNA” value was not above 0.2. For YGVD the value was not above 0.2; for VVSY, not above 0.2; for LSGR, not above 0.2.

The values are drawn from a collection of fitness landscapes (doi:10.1016/j.celrep.2020.107928).
